Inconclusive results are not listed. Activity calls are given as the source filed them. Calls follow the shape of the dose curve; as a rule, active = well fitted cell-killing curve with a large enough effect; inconclusive = small, poorly fitted or top-dose-only effect, or effect the other way; inactive = no such curve, though single readings can be large or run the other way.
% is scaled to controls: 0 for no effect and ±100 for the full control effect; potency is read from the fitted curve at half-maximal effect.

The test system of this assay is JEG-3. The assay is described as follows: Confirmatory qHTS for gynecologic anti-cancer compounds from libraries of approved drugs and bioactive compounds. Also: nearly all actives have a fitted effect of over 55% in size. Conditions: gynecologic cancer cell panel viability, ATPlite luminescence, 48 h; series mostly up to 57.6 µM; activity change, negative = viability loss: at the top concentration. In a few lines:
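1,000 cells/well; 16 h pre-incubation 37 C, 5% CO2; pin-transferred cpd in DMSO, 11 conc (1:3), 57.5 uM–0.977 nM; 48 h; ATPlite, 15 min RT; luminescence → IC50.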
Background: qHTS replaces the single test concentration by a dilution series.
Turning to `Cc1ccc(C(=O)N(CCCN)C(c2nc3cc(Cl)ccc3c(=O)n2Cc2ccccc2)C(C)C)cc1` (configuration not stated), the Potency was 0.0153 µM (active).

In the case of `O=C(c1ccc(/C=C/c2n[nH]c3ccccc23)cc1)N1CCNCC1`, the Potency was 24.3 µM (active).

As for `CC(C)Oc1ccc(C(=O)NC(CNC(=O)CN(C)C)Cc2ccc(-c3cn4cccc(C(C)O)c4n3)cc2)cc1Cl` (configuration not stated), the Potency was 0.544 µM (active).

Take `CCn1c(-c2nonc2N)nc2c(C#CC(C)(C)O)ncc(OCC3CCCNC3)c21` (configuration not stated): the “activity change, negative = viability loss” value was 1.27% (inactive).

As to `C#C[C@]1(O)CC[C@H]2[C@@H]3CCC4=CC(=O)CC[C@@H]4[C@H]3CC[C@@]21CC`, the “activity change, negative = viability loss” value was -1.31% (inactive).

On to `CC[C@H](Nc1ncnc2nc[nH]c12)c1nc2cccc(F)c2c(=O)n1-c1ccccc1`, for which the activity change, negative = viability loss is -0.887% [at 10.6 µM] (inactive).

With `COc1cccc2c1C(=O)c1c(O)c3c(c(O)c1C2=O)C[C@@](O)(C(=O)CO)C[C@@H]3O[C@H]1C[C@H](N)[C@H](O)[C@H](C)O1`, the Potency was 1.09 µM (active).

`Cc1csc(NC(=O)c2sc3nc4c(c(C(F)(F)F)c3c2N)CCC4)n1`: the Potency was 13.7 µM (active).

As to `CCN1CCN(Cc2ccc(Nc3ncc(F)c(-c4cc(F)c5nc(C)n(C(C)C)c5c4)n3)nc2)CC1`, the Potency was 9.68 µM (active).

Take `O=C1N(c2ccccc2)c2ccccc2C1(Cc1ccncc1)Cc1ccncc1`: the “activity change, negative = viability loss” value is 27.1% (inactive).

`OCc1ccc(-c2ccc(-c3ccc(CO)s3)o2)s1`: the “activity change, negative = viability loss” value was -21.6% [at 19.5 µM] (inactive).

On to `CCC(=O)N1CCN(c2ccc(-n3c(=O)ccc4cnc5ccc(-c6cnc7ccccc7c6)cc5c43)cc2C(F)(F)F)CC1`, for which the Potency is 6.27 µM (active).

`Cc1cnc(Nc2ccc(F)cc2Cl)nc1-c1c[nH]c(C(=O)NC(CO)c2cccc(Cl)c2)c1` (configuration not stated): the “activity change, negative = viability loss” value is -27.8% (inactive).

Take `CCn1cc(-c2ccnc3[nH]c(-c4cccc(CN(C)C)c4)cc23)c(-c2ccc(NC(=O)N(C)C)cc2)n1`: the Potency is 13.3 µM (active).

Regarding `CCN(CC)CCCC(C)Nc1ccnc2cc(Cl)ccc12` (configuration not stated), the “activity change, negative = viability loss” value was 8.84% [at 19.5 µM] (inactive).

Regarding `CC[C@@]1(O)C(=O)OCc2c1cc1n(c2=O)Cc2cc3c(CN(C)C)c(O)ccc3nc2-1`, the Potency was 1.09 µM (active).

For `CNC(=O)CN1CCC(Oc2cc3c(Nc4cccc(Cl)c4F)ncnc3cc2OC)CC1`, the “activity change, negative = viability loss” value is -23.5% (inactive).

As for `Cc1c(NC(=O)OCC2COCCN2)cn2ncnc(Nc3ccc4c(cnn4Cc4cccc(F)c4)c3)c12` (configuration not stated), the Potency was 30.6 µM (active).

For `Nc1ccccc1NC(=O)c1ccc(CNc2nccc(-c3cccnc3)n2)cc1`, the Potency is 2.17 µM (active).

Take `NC(=O)c1ccc2nc(-c3ccc(Oc4ccc(Cl)cc4)cc3)[nH]c2c1`: the Potency is 21.7 µM (active).

On to `CC(C)Nc1cc(-c2c[nH]c(C(=O)N[C@H](CO)c3cccc(Cl)c3)c2)c(Cl)cn1`, for which the Potency was 27.3 µM (active).

In the case of `CC(Oc1ccc2[nH]nc(/C=C/c3cnn(CCO)c3)c2c1)c1c(Cl)cncc1Cl` (configuration not stated), the Potency is 6.85 µM (active).

Turning to `CS(=O)(=O)c1ccc(-c2cnc(N)c(C(=O)Nc3ccccc3)n2)cc1`, the “activity change, negative = viability loss” value was -3.63% (inactive).

On to `CN1CCN(CCOc2cc(OC3CCOCC3)c3c(Nc4c(Cl)ccc5c4OCO5)ncnc3c2)CC1`, for which the “activity change, negative = viability loss” value was -25% (inactive).

Consider `CC(C)C[C@H](NC(=O)[C@@H](NC(=O)c1cccc(-c2ccccc2)n1)[C@@H](C)O)B(O)O`, for which the Potency was 1.53 µM (active).

On to `CCCCc1nc2cc(/C=C/C(=O)NO)ccc2n1CCN(CC)CC`, for which the Potency is 1.53 µM (active).

As to `Cc1cc(C(=O)N2CCN(c3cccc(Cl)c3)CC2)n(-c2ccccc2)n1`, the Potency is 3.43 µM (active).

Consider `CC[C@]1(O)C[C@H]2CN(CCc3c([nH]c4ccccc34)[C@@](C(=O)OC)(c3cc4c(cc3OC)N(C=O)[C@H]3[C@@](O)(C(=O)OC)[C@H](OC(C)=O)[C@]5(CC)C=CCN6CC[C@]43[C@@H]65)C2)C1`, for which the Potency is 0.193 µM (active).

In the case of `COc1cc(N2CCC(N3CCN(C)CC3)CC2)ccc1Nc1ncc(Cl)c(Nc2ccccc2S(=O)(=O)C(C)C)n1`, the Potency is 19.3 µM (active).

For `C[C@@H](Oc1cc(-c2cnn(C3CCNCC3)c2)cnc1N)c1c(Cl)ccc(F)c1Cl`, the Potency was 21.7 µM (active).

As for `COc1ccccc1N1CCN(CC(O)COc2cccc3ccccc23)CC1` (configuration not stated), the “activity change, negative = viability loss” value was -19.4% (inactive).

Turning to `CN(NC(=O)CC(=O)NN(C)C(=S)c1ccccc1)C(=S)c1ccccc1`, the Potency is 0.109 µM (active).

For the origin of these results see PubChem BioAssay AID1345085 (National Center for Advancing Translational Sciences (NCATS), 2018).
